# Compound activity from PubChem BioAssay.
# ST2 IL33 inh: blocks human ST2 binding to IL-33 | Q01638 | AlphaLISA ST2-Fc/biotin-IL-33 interaction, 1 h | inhibition, % for hits at 17 µM | 78,000 tested, 2.3% active; in the data active means inhibition above about 30%
# Target sequence (Q01638 whole entry, looked up): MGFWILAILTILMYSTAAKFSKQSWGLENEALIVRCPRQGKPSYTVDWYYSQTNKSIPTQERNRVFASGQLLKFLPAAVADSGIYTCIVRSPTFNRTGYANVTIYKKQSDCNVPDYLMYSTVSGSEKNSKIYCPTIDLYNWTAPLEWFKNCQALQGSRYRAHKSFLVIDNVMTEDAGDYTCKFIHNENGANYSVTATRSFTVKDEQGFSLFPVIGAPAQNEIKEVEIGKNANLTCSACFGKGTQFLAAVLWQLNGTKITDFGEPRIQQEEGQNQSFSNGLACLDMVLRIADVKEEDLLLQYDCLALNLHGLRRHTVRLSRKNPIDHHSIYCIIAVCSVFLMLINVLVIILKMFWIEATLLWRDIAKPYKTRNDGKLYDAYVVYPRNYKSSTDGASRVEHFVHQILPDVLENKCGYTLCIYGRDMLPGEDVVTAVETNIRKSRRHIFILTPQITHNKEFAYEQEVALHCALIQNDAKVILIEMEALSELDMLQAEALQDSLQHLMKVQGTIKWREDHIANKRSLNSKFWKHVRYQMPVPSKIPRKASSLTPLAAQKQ
# Numbers without * were called inactive; i = inactive; ! = a repeat was not active. Only a selection was taken, and hits are over-represented in it overall.
SMILES,ST2 IL33 inh
C=CCNC(=O)Nc1nc2c(s1)C[C@]1(C)CC[C@@H]3[C@H](OC(=O)[C@H]3C)[C@H]1[C@@H]2C,34%*
Cc1nc(C)c(CN(C)CC2CC(=O)N(C3CCCC3)C2)s1 (configuration not stated),i
Cc1ccc(NC(=O)C(c2ccccc2)c2ccccc2)c([N+](=O)[O-])c1,41%*
COC(=O)c1ccc(C2C(C(=O)OCc3ccccc3)=C(C)Nc3ncnn32)cc1 (configuration not stated),i
O=C(Nc1ccc(S(=O)(=O)N2CCCC2)cc1)c1ccc(Cl)cc1Cl,i
CCCCNS(=O)(=O)c1cc(Br)cc2c1N(C(=O)CC)CC2,i
CCCCc1cc(C[C@H]2CNCC[C@H]2CC(=O)N2CCc3cc(OC)c(OC)cc3C2)no1,i
CCOc1ccc(C(=O)Nc2c(C)cc(Br)cc2C)cc1[N+](=O)[O-],i
CC1=C(C(=O)Nc2ccccc2)C(c2cccnc2)n2nc(SCc3ccccc3)nc2N1 (configuration not stated),i
CCN(C)c1ccc(/C=C2/C(=O)N(c3ccc(Cl)c(Cl)c3)N=C2C)cc1,30%*
Cc1cc(C)nc(SCc2nc3cccc(C)n3c2Br)n1,i
CCc1nnc(NC(=O)c2cccc(Cl)c2Cl)s1,i
O=C(CN1C(=O)c2ccccc2C1=O)Nc1ccc(F)cc1Cl,i
CN(CCNC(=O)C1CCCN1c1nnc(N2CCCC2=O)s1)C1CCCCC1 (configuration not stated),i
Cc1ccc2c(N)c(C(=O)c3ccc(Cl)cc3)sc2n1,i
O=[N+]([O-])c1cccc(C=Nc2ccc(S(=O)(=O)Nc3ccccn3)cc2)c1,i
O=C1CCN(C(=O)c2nn(CCc3ccccc3)c3c2CN(C(=O)Cc2cccs2)CC3)CCN1,33%*
O=C1CC(NCc2ccc3c(c2)OCO3)C(=O)N1c1ccccc1 (configuration not stated),i
O=C(c1ccc(Br)cc1)N1C[C@@H]2[C@H](C1)[C@H]1C=C[C@@H]2C1,i
CC1=C(C(=O)Nc2cc(C)ccn2)C(c2ccc(Cl)cc2Cl)C2=C(CCCC2=O)N1 (configuration not stated),i
O=c1c2c[nH]c3ccccc3nc-2c2ccccc12,42%*
COc1ccc(NC2=C(N(C)C)C(=O)c3ccccc3C2=O)cc1,44%*
CC(C)c1nnsc1CNC(=O)C1CCCN(C(=O)N(C)C)C1 (configuration not stated),i
O=[N+]([O-])c1ccc(N2CCN(Cc3ccccc3)CC2)c(S(=O)(=O)N2CCOCC2)c1,i
COc1ccc(N2CCN(Cc3cccnc3)CC2)cc1,i
SMILES,ST2 IL33 inh
COc1ccc(NS(=O)(=O)c2ccc(NC(=O)COc3ccccc3)cc2)cc1,i
CC(C)NC(=O)NC[C@H]1O[C@@H](CO)[C@@H](O)[C@H]1N1CCN(c2cccc(C(F)(F)F)c2)CC1,44%*
CC(=O)N(C1=C(N(C)C)C(=O)c2ccccc2C1=O)c1cccc(Cl)c1,31%*
COc1ccc(N(C)C)cc1,32%*
Cc1cccn2c(=O)c3cc(C(=O)NCC4CCCO4)c(=N)n(CCCn4ccnc4)c3nc12 (configuration not stated),i
CCN(Cc1nc2ccc(F)cc2[nH]1)CC1CCCN(CCc2cccc(F)c2)C1 (configuration not stated),i
Cc1[nH]nc(-c2ccccc2)c1Br,i
Cc1c(N=Cc2ccc([N+](=O)[O-])o2)c(=O)n(-c2ccccc2)n1C,i
CC(C)N1C(=O)S/C(=C\c2ccc(-c3cccc(C(=O)O)c3)o2)C1=O,i
O=C(c1ccc(NCc2cccnc2)nc1)N1CCCC(c2ccccc2)CC1 (configuration not stated),i
CCn1ccnc1CN(C)c1cc(OC)ncn1,i
Cc1cnccc1CN(C)C(=O)CCN1CCCCO1,i
CC(C)c1nccn1CCCNC(=O)c1ccc(-c2ccc3cc[nH]c3c2)nc1,i
CCN(CC)c1ccc(/C=C2\N=C(SC)SC2=O)cc1,63%*
Cn1c(=O)c(/C=C/c2cccs2)nc2ccccc21,36%*
COc1cc(/C=C2\SC(N)=NC2=O)cc(Br)c1O,i
CNC(=O)c1ccc(C)c([N+](=O)[O-])c1,i
Cc1cc(Cl)ccc1NC(=O)Cc1ccccc1[N+](=O)[O-],i
CC(=O)Nc1ccsc1C(=O)N1CCCC(N(C)Cc2ccccc2)C1 (configuration not stated),i
Cc1nc2sccn2c1C(=O)N1[C@H]2CCNC[C@@H]1CC2,i
CCCn1nnnc1NCc1ccc2c(c1)OCO2,i
O=C(Nc1c(C(=O)Nc2ccc(F)cc2)oc2ccccc12)c1ccc(F)c(F)c1,i
CCN(CC)c1cc(C)c2cc(NC(=O)c3ccco3)ccc2n1,i
O=C(O)CSc1ccc(Cc2ccc(SCC(=O)O)cc2)cc1,i
CC1(C)CC(=O)C2=C(C1)Nc1nc(SCc3ccccc3Cl)nn1C2c1ccncc1 (configuration not stated),42%*!
SMILES,ST2 IL33 inh
CC(C)(CC(=O)O)CC(=O)N[C@H]1CO[C@H]2[C@@H]1OC[C@@H]2Nc1nccc(C(C)(C)C)n1,i
CCOc1ccc(NC2=NS(=O)(=O)c3ccccc32)cc1,i
COc1ccc(OC)c(-n2c(=O)[nH]c3cc(C(=O)O)ccc3c2=O)c1,i
O=C(NCCN1CCOCC1)Nc1ccc(Cl)cc1,i
COc1cccc(NC2=C(N3CCOCC3)C(=O)c3ccccc3C2=O)c1,71%*
COc1ccc2c(c1)CN(c1ccc(C(=O)O)cc1)CO2,i
O=C(Nc1ccsc1)N[C@H]1C[C@H]2C(=O)NC[C@@H](CCC(=O)N3CCN(c4ccccn4)CC3)N2C1,52%*
CCOC(=O)c1sc2nc(C)nc(Nc3ccc(C)cc3)c2c1C,i
CCC1Oc2ccccc2N(CC(=O)NCCCN2CCOCC2)C1=O (configuration not stated),i
CCOCCCn1c(=N)c(C(=O)NC(C)c2ccccc2)cc2c(=O)n3ccccc3nc21 (configuration not stated),i
CC(Oc1ccc(C=C2C(=O)c3ccccc3C2=O)cc1)C(=O)O (configuration not stated),i
O=C(Nc1ccccc1C(=O)NCCc1ccccc1)c1ccc(Cl)cc1Cl,i
CO[C@H]1CN(C(=O)C2CCN(C(=O)c3ccccn3)CC2)CC[C@H]1N,i
COCC(=O)N1Cc2c(ncn2Cc2ccc(OC)cc2)C[C@H]1C(=O)OC,68%*
O=C(O)CCC(=O)N1CC[C@H](c2nc3ccccc3s2)C1,i
Cc1ccc2nc(-c3ccccn3)c(Nc3ccc4c(c3)OCCO4)n2c1,31%*
N#Cc1c(NC(=O)c2ccc(Cl)c(Cl)c2)sc2c1CCC2,i
CC(C)C[C@@H](N)C(=O)N(Cc1cnn(C)c1)C(C)C,i
Cc1ccc(-n2c(SCC(=O)N3CCCCC3)nc3c(c2=O)SCC3)cc1,i
O=S(=O)(c1ccccc1)c1nc(-c2ccc(F)cc2)oc1NCc1ccccc1,i
COc1ccc(/C=C(\C#N)[N+](=O)[O-])cc1,i
CCCN(CCC)CCCNS(=O)(=O)c1ccc(OCC)c2ncccc12,i
COc1ccc(NC2CCCN(C(=O)/C=C/c3cccc(Cl)c3)C2)cc1OC (configuration not stated),i
